PubChem BioAssay (NCATS)
Inconclusive results are not listed. Calls of active or inactive are those of the source. Unless noted, the call rests on the fitted dose curve; in most records, active means well fitted curve in either direction with a large enough effect (not every such curve was filed as active); inconclusive means small, poorly fitted or top-dose-only effect, or another doubt; inactive means flat fitted curve, though single readings scatter.

Columns and labels:
[1] = molecular target: Lysosomal acid glucosylceramidase (Homo sapiens) (UniProt P04062); experiment: Glucocerebrosidase-p2 (AID 348; in the data active means potency below about 10 µM; further: potency means the concentration at half of the fitted maximal effect); details: purified GBA, blue fluorogenic substrate, 40 min
Chain of Lysosomal acid glucosylceramidase (Homo sapiens) (P04062 whole entry, looked up): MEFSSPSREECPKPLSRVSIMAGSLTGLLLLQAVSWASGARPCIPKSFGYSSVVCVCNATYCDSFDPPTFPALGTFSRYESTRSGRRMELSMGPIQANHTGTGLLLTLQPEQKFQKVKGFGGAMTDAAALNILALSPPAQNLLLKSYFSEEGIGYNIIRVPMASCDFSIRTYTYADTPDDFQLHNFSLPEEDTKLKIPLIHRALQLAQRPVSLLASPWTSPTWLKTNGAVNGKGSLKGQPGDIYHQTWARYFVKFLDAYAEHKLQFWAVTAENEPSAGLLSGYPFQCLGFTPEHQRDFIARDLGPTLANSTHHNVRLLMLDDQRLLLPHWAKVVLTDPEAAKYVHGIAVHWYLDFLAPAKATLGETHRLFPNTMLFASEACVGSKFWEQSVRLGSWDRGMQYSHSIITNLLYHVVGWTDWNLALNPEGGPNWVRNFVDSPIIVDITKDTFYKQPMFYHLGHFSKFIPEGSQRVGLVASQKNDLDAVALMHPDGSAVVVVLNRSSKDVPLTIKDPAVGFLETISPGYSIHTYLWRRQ
Method in brief: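 Normal human glucocerebrosidase (0.2 nM) with blue fluorogenic substrate (80 uM final) in citrate/phosphate pH 5.9 with 10mM sodium taurocholate, 0.01% tween-20; 40 min RT, NaOH/glycine stop; fluorescence Ex 365/Em 440; AC50 from a titration from 0.6 nM upwards.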

[2] = AP1 Signaling Pathway (AID 357); details: ME-180 AP-1-bla reporter, EGF-induced, beta-lactamase ratio, 5 h; at 7.69 µM (top of the series) unless noted;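 further: ME-180 reporter cells stimulated with EGF at its EC50 level; on the % scale 0 is the no-effect control and ±100 the full control effect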
Method in brief: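 In this screen, ME-180 cells in Opti-MEM with 0.5% dialyzed FBS received EC50 EGF and compound titrations for 5 h. AP-1 reporter beta-lactamase was detected via CCF4 ratio, giving AC50 for positive and negative modulators.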

[3] = NFAT Signaling Pathway (AID 444); details: Jurkat NFAT-bla M1, carbachol, beta-lactamase ratio, 5 h; at 7.69 µM (top of the series) unless noted;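 further: carbachol stimulus at about its EC50 of 1 µM final; on the % scale 0 is the no-effect control and ±100 the full control effect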
Method in brief: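 Read-out: CCF4 FRET ratio (460 nm/530 nm) after 1 h RT dye loading, used for %activity and AC50 from titration series. Cells: Jurkat NFAT-β-lactamase/M1 line, treated with compound plus 1 uM carbachol for 5 h, 37 °C.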

[4] = Stat Signaling Pathway (AID 446); details: ME-180 (cervical carcinoma) SIE beta-lactamase reporter, IL-6 stimulated, 5 h; at 7.69 µM (top of the series) unless noted;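 further: ME-180 cervical cancer cells given 40 pM IL-6 alongside compound; SIE-controlled beta-lactamase reporter measured as 460/530 nm FRET emission ratio; on the % scale 0 is the no-effect control and ±100 the full control effect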
Method in brief: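 FRET read-out (405 nm excitation, 460/530 nm emission) of a beta-lactamase reporter under a STAT-inducible element in ME-180 cervical carcinoma cells. Cells with compound receive 40 pM IL-6 for 5 h. Values are normalised to AC90 stimulation and AC90 JAK-inhibitor controls.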

[5] = molecular target: Glucocorticoid receptor (Homo sapiens) (UniProt P04150); experiment: GR-GFP Redistribution (AID 450;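 active means compounds whose dose series gives a full or clear partial fitted curve of increased nuclear translocation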; further: potency means the concentration at half of the fitted maximal effect); details: U2OS GR-GFP nuclear translocation, laser cytometry, 2 h
Chain of Glucocorticoid receptor (Homo sapiens) (P04150 whole entry, looked up, the tested form may be a part): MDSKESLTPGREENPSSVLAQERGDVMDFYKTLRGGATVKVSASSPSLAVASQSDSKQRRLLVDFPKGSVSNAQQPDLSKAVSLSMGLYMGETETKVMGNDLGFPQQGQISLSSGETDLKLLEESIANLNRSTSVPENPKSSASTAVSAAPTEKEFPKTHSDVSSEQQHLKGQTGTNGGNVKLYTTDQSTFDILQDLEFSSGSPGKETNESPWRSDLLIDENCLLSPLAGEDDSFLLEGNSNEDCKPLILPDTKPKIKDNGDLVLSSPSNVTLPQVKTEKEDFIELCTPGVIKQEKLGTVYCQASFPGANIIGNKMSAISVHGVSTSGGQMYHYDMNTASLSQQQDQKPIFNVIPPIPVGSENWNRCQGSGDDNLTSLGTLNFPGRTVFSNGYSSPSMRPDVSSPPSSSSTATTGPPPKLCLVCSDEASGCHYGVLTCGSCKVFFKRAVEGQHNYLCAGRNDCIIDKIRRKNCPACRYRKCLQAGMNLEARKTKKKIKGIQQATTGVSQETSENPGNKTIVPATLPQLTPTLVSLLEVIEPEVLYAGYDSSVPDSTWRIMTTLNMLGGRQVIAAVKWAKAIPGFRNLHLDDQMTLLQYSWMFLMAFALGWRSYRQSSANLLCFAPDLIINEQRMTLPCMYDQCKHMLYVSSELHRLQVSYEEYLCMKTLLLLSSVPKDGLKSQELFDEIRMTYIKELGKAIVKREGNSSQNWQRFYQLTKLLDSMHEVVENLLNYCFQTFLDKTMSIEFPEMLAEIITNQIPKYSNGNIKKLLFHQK

[6] = molecular target: Glucocorticoid receptor (Homo sapiens) (UniProt P04150); experiment: GR-EFC Redistribution (AID 451; calls by dose curve; further: potency means the concentration at half of the fitted maximal effect); details: CHO-K1 GR-EFC translocation, beta-gal luminescence, 2 h
Method in brief: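 Translocation of GR-ED fusion to nuclear EA restores b-gal, read by luminescence after 1 h room-temperature detection. Engineered CHO-K1 biosensor cells, 1,000/well, exposed 2 h at 37 C to titrations up to 46 uM final.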

[7] = molecular target: Mitogen-activated protein kinase 10 (Mus musculus) (UniProt Q61831); experiment: JNK3 AlphaScreen Assay (AID 530); details: JNK3 lysate, c-Jun phosphorylation; series mostly up to 11.4 µM;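 further: kinase came from lysate of stimulated human HepG2 cells; signal reports phosphorylation of biotinylated GST-cJun 1-79 at Ser73 with 10 µM ATP; on the % scale 0 is the no-effect control and ±100 the full control effect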
Method in brief: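 Kinase buffer: 20 mM Tris-HCl pH 7.6, 10 mM MgCl2, 1 mM DTT, 0.1 mM Na3VO4, 0.01% Tween-20; ATP 10 uM. Substrate biotin-GST-cJun(1-79), enzyme from activated HepG2 lysates. Detection by Ser73 phospho-antibody AlphaScreen.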

[8] = molecular target: 3',5'-cyclic-AMP phosphodiesterase 4B (Homo sapiens) (UniProt Q07343); experiment: qHTS Assay for Inhibitors of PDE-IV (AID 607; active means well fitted activation curve with a large enough effect in the main read-out, with a control signal flat, not every such curve was filed as active; further: % of control where 0% means no effect); details: HEK293 ACTOne CNG channel cells, membrane potential fluorescence; series mostly up to 22.9 µM
Chain of 3',5'-cyclic-AMP phosphodiesterase 4B (Homo sapiens) (Q07343 whole entry, looked up): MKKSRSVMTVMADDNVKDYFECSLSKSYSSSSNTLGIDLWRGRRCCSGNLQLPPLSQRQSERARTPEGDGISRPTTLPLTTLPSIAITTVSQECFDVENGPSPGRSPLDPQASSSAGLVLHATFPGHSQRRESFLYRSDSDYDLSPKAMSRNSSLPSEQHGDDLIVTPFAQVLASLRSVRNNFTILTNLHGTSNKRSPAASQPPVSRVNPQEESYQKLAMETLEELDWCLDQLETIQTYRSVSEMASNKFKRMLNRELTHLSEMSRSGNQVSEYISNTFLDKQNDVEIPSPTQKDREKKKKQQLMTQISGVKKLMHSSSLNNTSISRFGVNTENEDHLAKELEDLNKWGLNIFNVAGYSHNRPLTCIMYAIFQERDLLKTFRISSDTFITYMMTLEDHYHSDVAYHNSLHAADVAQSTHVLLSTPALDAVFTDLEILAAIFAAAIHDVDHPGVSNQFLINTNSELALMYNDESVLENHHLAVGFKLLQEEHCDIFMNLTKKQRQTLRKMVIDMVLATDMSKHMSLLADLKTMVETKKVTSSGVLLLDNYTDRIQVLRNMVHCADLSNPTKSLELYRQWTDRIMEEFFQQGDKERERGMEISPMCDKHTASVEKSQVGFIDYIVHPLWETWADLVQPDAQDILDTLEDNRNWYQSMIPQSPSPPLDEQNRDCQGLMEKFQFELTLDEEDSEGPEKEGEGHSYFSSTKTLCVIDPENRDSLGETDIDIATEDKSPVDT
Method in brief: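 Cell-based read-out of cAMP via a modified cyclic nucleotide-gated channel and membrane potential dye (535/590 nm) in HEK293 cells expressing PDE4 endogenously. Compounds tested up to 22.9 uM final; 100 uM RO 20-1724 reference.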

C[N@@+]1(CC[N@@+]2(C)CCC[C@H]2c2cccnc2)CCC[C@@H]1c1cccnc1
inactive: Potency [1] > 11.4 µM | activity change, negative = inhibition [2] 28.9% | activity change, negative = inhibition [3] -16.4% | activity, negative = inhibition [4] -5.44% | Potency [5] > 46 µM | Potency [6] > 9.22 µM | Potency [7] | Potency [8]

CN(C)CCNS(=O)(=O)N(C)C
inactive: Potency [1] > 11.4 µM | activity change, negative = inhibition [2] -0.375% | activity change, negative = inhibition [3] 3.58% | activity, negative = inhibition [4] 4.72% | Potency [5] > 46 µM | Potency [6] > 9.22 µM | Potency [7] | Potency [8]

O=C1CCC[C@H]1C(=O)Nc1ccc2ccccc2c1
inactive: Potency [1] > 11.4 µM | activity change, negative = inhibition [2] 7.06% | activity change, negative = inhibition [3] 16.2% | activity, negative = inhibition [4] 8.65% | Potency [5] > 46 µM | Potency [6] > 9.22 µM | Potency [7] | Potency [8]

Cc1ccc(C)c([C@@H]2NC(=O)c3ccccc3N2)c1
inactive: Potency [1] > 11.4 µM | activity change, negative = inhibition [2] -2.78% | activity change, negative = inhibition [3] -14.2% | activity, negative = inhibition [4] -1.94% | Potency [5] > 46 µM | Potency [6] > 9.22 µM | Potency [7] | Potency [8]

O=C(O)CSc1ccc(N=C=S)cc1
inactive: Potency [1] > 11.4 µM | activity change, negative = inhibition [2] 7.13% | activity change, negative = inhibition [3] 27.9% | activity, negative = inhibition [4] 5.22% | Potency [5] > 46 µM | Potency [6] > 9.22 µM | Potency [7] | Potency [8]

O=CNc1ncn[nH]1
inactive: Potency [1] > 11.4 µM | activity change, negative = inhibition [2] -1.52% | activity change, negative = inhibition [3] -0.432% | activity, negative = inhibition [4] 8.03% | Potency [5] > 46 µM | Potency [6] > 9.22 µM | Potency [7] | Potency [8]

O=C(O)CCCCn1cnc2c(=S)nc[nH]c21
inactive: Potency [1] > 11.4 µM | activity change, negative = inhibition [2] 8.11% | activity change, negative = inhibition [3] 5.86% | activity, negative = inhibition [4] 6.11% | Potency [5] > 46 µM | Potency [6] > 9.22 µM | Potency [7] | Potency [8]

OC1(C(O)(c2ccc(-c3ccccc3)cc2)c2ccc(-c3ccccc3)cc2)CCCCC1
inactive: Potency [1] > 11.4 µM | activity change, negative = inhibition [2] 7.3% | activity change, negative = inhibition [3] 2.32% | activity, negative = inhibition [4] 1.1% | Potency [5] > 46 µM | Potency [6] > 9.22 µM | Potency [7] | Potency [8]

CC(C)=N[C@H](C(=O)O)C(C)(C)S
inactive: Potency [1] > 11.4 µM | activity change, negative = inhibition [2] 10% | activity change, negative = inhibition [3] 3.46% | activity, negative = inhibition [4] 6.64% | Potency [5] > 46 µM | Potency [6] > 9.22 µM | Potency [7] | Potency [8]

OC[C@@H](O)[C@@H](O)[C@@H](O)[C@@H](O)c1nc2ccc(Cl)cc2[nH]1
inactive: Potency [1] > 11.4 µM | activity change, negative = inhibition [2] 4.42% | activity change, negative = inhibition [3] 10.1% | activity, negative = inhibition [4] -0.802% | Potency [5] > 46 µM | Potency [6] > 9.22 µM | Potency [7] | Potency [8]

S=c1nc(-c2nc(=S)[nH]c3c2CCCCCCCCCC3)c2c([nH]1)CCCCCCCCCC2
inactive: Potency [1] > 11.4 µM | activity change, negative = inhibition [2] -8.81% | activity change, negative = inhibition [3] 15.1% | activity, negative = inhibition [4] 9.8% | Potency [5] > 46 µM | Potency [6] > 9.22 µM | Potency [7] | Potency [8]

N#C[C@H](C(=O)O)C(c1c(Cl)cccc1Cl)[C@H](C#N)C(=O)O
inactive: Potency [1] > 11.4 µM | activity change, negative = inhibition [2] 1.46% | activity change, negative = inhibition [3] 5.02% | activity, negative = inhibition [4] 5.11% | Potency [5] > 46 µM | Potency [6] > 9.22 µM | Potency [7] | Potency [8]

NC(=O)NOC[C@@H]1NC(=O)NC1=O
inactive: Potency [1] > 11.4 µM | activity change, negative = inhibition [2] 0.037% | activity change, negative = inhibition [3] 8.44% | activity, negative = inhibition [4] 9.07% | Potency [5] > 46 µM | Potency [6] > 9.22 µM | Potency [7] | Potency [8]

Nc1nc(N)c(N=Nc2ccc(C(=O)O)c(O)c2)c(N)n1
inactive: Potency [1] > 11.4 µM | activity change, negative = inhibition [2] 2.15% | activity change, negative = inhibition [3] 15.4% | activity, negative = inhibition [4] -2.93% | Potency [5] > 46 µM | Potency [6] > 9.22 µM | Potency [7] | Potency [8]

COc1ccc(Oc2ncc3nc(-c4ccccc4)c(=O)n(CCC#N)c3n2)cc1
inactive: Potency [1] > 11.4 µM | activity change, negative = inhibition [2] -26.9% | activity change, negative = inhibition [3] -6.24% | activity, negative = inhibition [4] -6.05% | Potency [5] > 9.22 µM | Potency [6] > 46 µM | Potency [7] | Potency [8]

FC(F)(F)c1cc(NC(=S)N2c3ccccc3-n3cccc3[C@H]2c2cccnc2)cc(C(F)(F)F)c1
inactive: Potency [1] > 11.4 µM | activity change, negative = inhibition [2] -2.69% | activity change, negative = inhibition [3] 16.9% | activity, negative = inhibition [4] -5.05% | Potency [5] > 46 µM | Potency [6] > 9.22 µM | Potency [7] | Potency [8]

CC(=O)Nc1nc2ncc(C=O)nc2c(=O)[nH]1
inactive: Potency [1] > 11.4 µM | activity change, negative = inhibition [2] -2.43% | activity change, negative = inhibition [3] 17.3% | activity, negative = inhibition [4] 5.76% | Potency [5] > 46 µM | Potency [6] > 9.22 µM | Potency [7] | Potency [8]
